Compounds without any hit were thinned out: in the full panel of roughly 83,000, 20% have a hit.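 How to read the values: 0–100, growth inhibition (40 = 60% inhibited); 0, no net growth; -100 to 0, cell death (-40 = 40% of starting cells died; -100 = all dead).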 Calls of active or inactive are those of the source. How the source made its calls: active means growth percent below 10; inactive means the rest.

The test system of this assay is HL-60(TB) leukemia. Nature of the assay: NCI-60 one-dose screen, 48 h (100 = growth as untreated, 0 = no growth, -100 = all killed). The settings on record: 10 µM unless noted.
Consider `O=C1c2c[n+](Cc3ccccc3)ccc2-c2nc3ccccc3c3ccnc1c23`, for which the growth was -29.6% (active).
To `N=C(N)c1ccc(-c2ccc(-c3ccc4ccccc4c3)s2)s1` belongs -56.4% (active); to `O=[N+]([O-])CC(c1ccccc1)c1c[nH]c2ccccc12` (stereo not drawn), 7.86% (active).
Under `COc1nc2ccc(C)cc2cc1-c1nc2c(cnn2-c2ccc(Br)cc2)c(=O)[nH]1` stands 23.7% (inactive); under `O=C(/C=C/c1ccccc1Cl)c1ccc(O)cc1`, 60.2% (inactive).
Under `C#CC[C@@H]1C[C@]2(C)[C@H]3CC=C4[C@H]5[C@@H](C)[C@H](C)CC[C@]5(C(=O)NCCCCCCCCN)CC[C@@]4(C)[C@]3(C)CC[C@H]2C(C)(C)[C@H]1OC(C)=O` stands -15.1% (active); under `CC(C)N1C(=O)/C(=c2\sc3n(c2=O)C2C(NN=3)N(C)C(=O)N2C)c2ccccc21` (stereo not drawn), 25.8% (inactive); under `O=C(Nc1cccc(-n2cc(-c3ccncc3)c(-c3cc(O)cc(Cl)c3)n2)c1)c1cc(C(F)(F)F)cc(C(F)(F)F)c1`, 21.4% (inactive).
On to `CC(=O)C1N=NCC1c1ccccc1` (stereo not drawn), for which the growth was 96.8% (inactive).
Under `Cc1nc2ccc(CN(C)c3ccc(C(=O)N[C@@H](CCC(=O)O)C(=O)O)s3)cc2c(=O)[nH]1` stands 27.9% (inactive); under `COc1ccc(C(=O)/C=C/c2cc(-c3ccc(OC)c(OC)c3)n[nH]2)cc1OC`, -25.4% (active); under `CC(=O)c1ccc(Br)c([N+](=O)[O-])c1`, 122% (inactive).
Under `O=C(Cc1ccc(/C=C/C(=O)c2ncc[nH]2)cc1)Nc1cc(C(F)(F)F)cc(C(F)(F)F)c1` stands 52.1% (inactive).

The values above are taken from PubChem BioAssay (NCI).
